PubChem BioAssay AID1159580 (chemical genetic matrix, 2015)
“And” between values parts separate entries of the source, which are not always exact repeats. Equal entries are not always repeated. In all, about 5,500 compounds went through this assay and about 2,000 (36%) were called active. Another 18% or so got no clear call; they are omitted. Rule as the data show it: active = normalized growth mostly below about 0.91 (no sharp cut-off); inconclusive = no clear call, values can overlap the other calls; inactive = mostly above about 0.92. The list shows a part of the results.

Experiment: chemical genetic growth profiling, strain panel (AID 1159580);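 also: tested at 20 µM; growth read once vehicle control cultures reached saturation at 30 °C; 1 = growth at the plate median or of vehicle wells; lower values mean less growth of the strain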
Conditions: growth OD
[1] = S. cerevisiae deletion strains, locus YMR307W, strain GAS1, stronger effect = lower value

Measured: normalized growth

CC(C)(O)C1C2OC(=O)C1C1(O)CC3OC34C(=O)OC2C14C (stereo not given) (tested in a mixture with another compound)
active: S. cerevisiae deletion strains, locus YAL040C, strain CLN3, stronger effect = lower value 0.454 | S. cerevisiae deletion strains, locus YNL175C, strain NOP13, stronger effect = lower value 0.537 | S. cerevisiae deletion strains, locus YOR083W, strain WHI5 (second series), stronger effect = lower value 0.502
inactive: S. cerevisiae deletion strains, locus YCL061C, strain MRC1 (second series), stronger effect = lower value 1.01 | S. cerevisiae deletion strains, locus YDR363W, strain ESC2, stronger effect = lower value 0.969 | [1] 0.983 | S. cerevisiae deletion strains, locus YNL197C, strain WHI3, stronger effect = lower value 1 | S. cerevisiae deletion strains, locus YNL224C, strain SQS1, stronger effect = lower value 1

C=C(C)[C@@H]1[C@H]2OC(=O)[C@@H]1[C@]1(O)C[C@H]3O[C@]34C(=O)O[C@H]2[C@]14C
inactive: S. cerevisiae deletion strains, locus YAL013W, strain DEP1, stronger effect = lower value 0.985 | S. cerevisiae deletion strains, locus YBR021W, strain FUR4, stronger effect = lower value 1.01 | S. cerevisiae deletion strains, locus YBR229C, strain ROT2, stronger effect = lower value 0.947 | S. cerevisiae deletion strains, locus YCL029C, strain bik1, stronger effect = lower value 0.997 | S. cerevisiae deletion strains, locus YDL035C, strain GPR1, stronger effect = lower value 0.987 | S. cerevisiae deletion strains, locus YDL074C, strain BRE1, stronger effect = lower value 1.02 | S. cerevisiae deletion strains, locus YDL101C, strain DUN1, stronger effect = lower value 0.98 | S. cerevisiae deletion strains, locus YDL134C, strain PPH21, stronger effect = lower value 0.988 | S. cerevisiae deletion strains, locus YDL185W, strain tfp1, stronger effect = lower value 1 | S. cerevisiae deletion strains, locus YDL192W, strain arf1, stronger effect = lower value 0.99 | S. cerevisiae deletion strains, locus YDR101C, strain arx1, stronger effect = lower value 1 | S. cerevisiae deletion strains, locus YDR150W, strain NUM1, stronger effect = lower value 0.971 | S. cerevisiae deletion strains, locus YDR162C, strain NBP2, stronger effect = lower value 0.987 | S. cerevisiae deletion strains, locus YDR318W, strain mcm21, stronger effect = lower value 1.01 | S. cerevisiae deletion strains, locus YDR388W, stronger effect = lower value 1.01 | S. cerevisiae deletion strains, locus YDR502C, strain sam2, stronger effect = lower value 0.994 | S. cerevisiae deletion strains, locus YEL061C, strain CIN8, stronger effect = lower value 0.987 | S. cerevisiae deletion strains, locus YER110C, stronger effect = lower value 0.973 | S. cerevisiae deletion strains, locus YER155C, strain BEM2, stronger effect = lower value 0.999 | S. cerevisiae deletion strains, locus YER167W, strain BCK2, stronger effect = lower value 1 | S. cerevisiae deletion strains, locus YGL078C, strain dbp3, stronger effect = lower value 0.994 | S. cerevisiae deletion strains, locus YGL086W, strain mad1, stronger effect = lower value 0.99 | S. cerevisiae deletion strains, locus YGL248W, strain PDE1, stronger effect = lower value 0.98 | S. cerevisiae deletion strains, locus YGR078C, strain PAC10, stronger effect = lower value 1.01 | S. cerevisiae deletion strains, locus YGR135W, strain pre9, stronger effect = lower value 1 | S. cerevisiae deletion strains, locus YGR229C, strain SMI1, stronger effect = lower value 1.01 | S. cerevisiae deletion strains, locus YGR252W, strain gcn5, stronger effect = lower value 0.95 | S. cerevisiae deletion strains, locus YHR030C, strain SLT2, stronger effect = lower value 0.996 and 1.03 | S. cerevisiae deletion strains, locus YHR079C, strain IRE1 (second series), stronger effect = lower value 1 | S. cerevisiae deletion strains, locus YHR079C, strain IRE1, stronger effect = lower value 0.993 | S. cerevisiae deletion strains, locus YHR094C, strain hxt1, stronger effect = lower value 0.996 | S. cerevisiae deletion strains, locus YHR129C, strain ARP1, stronger effect = lower value 1 | S. cerevisiae deletion strains, locus YHR200W, strain rpn10, stronger effect = lower value 1 | S. cerevisiae deletion strains, locus YIL066C, strain RNR3, stronger effect = lower value 0.97 | S. cerevisiae deletion strains, locus YIL073C, strain SPO22, stronger effect = lower value 0.982 | S. cerevisiae deletion strains, locus YIL125W, strain kgd1, stronger effect = lower value 0.99 | S. cerevisiae deletion strains, locus YIR030C, strain dcg1, stronger effect = lower value 0.99 | S. cerevisiae deletion strains, locus YJL095W, strain BCK1, stronger effect = lower value 1.02 and 0.989 | S. cerevisiae deletion strains, locus YJL134W, strain LCB3, stronger effect = lower value 0.984 | S. cerevisiae deletion strains, locus YJL168C, strain set2, stronger effect = lower value 1 | S. cerevisiae deletion strains, locus YJL187C, strain SWE1 (second series), stronger effect = lower value 0.986 | S. cerevisiae deletion strains, locus YJR043C, strain POL32, stronger effect = lower value 1.02 | S. cerevisiae deletion strains, locus YJR066W, strain TOR1, stronger effect = lower value 0.962 | S. cerevisiae deletion strains, locus YJR075W, strain HOC1, stronger effect = lower value 1 | S. cerevisiae deletion strains, locus YKL009W, strain mrt4, stronger effect = lower value 0.96 | S. cerevisiae deletion strains, locus YKL068W, stronger effect = lower value 0.997 | S. cerevisiae deletion strains, locus YKL085W, strain MDH1 (second series), stronger effect = lower value 0.996 | S. cerevisiae deletion strains, locus YKL085W, strain MDH1, stronger effect = lower value 0.996 | S. cerevisiae deletion strains, locus YKL190W, strain CNB1, stronger effect = lower value 1 | S. cerevisiae deletion strains, locus YKR001C, strain vps1, stronger effect = lower value 1.01 | S. cerevisiae deletion strains, locus YLR039C, strain RIC1, stronger effect = lower value 0.972 | S. cerevisiae deletion strains, locus YLR058C, strain SHM2, stronger effect = lower value 0.964 | S. cerevisiae deletion strains, locus YLR102C, strain apc9, stronger effect = lower value 1 | S. cerevisiae deletion strains, locus YLR113W, strain HOG1, stronger effect = lower value 0.982 | S. cerevisiae deletion strains, locus YLR262C, strain YPT6, stronger effect = lower value 0.93 | S. cerevisiae deletion strains, locus YLR268W, strain sec22, stronger effect = lower value 1.07 | S. cerevisiae deletion strains, locus YLR330W, strain CHS5, stronger effect = lower value 0.983 | S. cerevisiae deletion strains, locus YLR342W, strain FKS1 (second series), stronger effect = lower value 1.01 | S. cerevisiae deletion strains, locus YLR371W, strain rom2, stronger effect = lower value 0.988 | S. cerevisiae deletion strains, locus YLR418C, strain cdc73, stronger effect = lower value 0.998 | S. cerevisiae deletion strains, locus YML016C, strain PPZ1, stronger effect = lower value 0.982 | S. cerevisiae deletion strains, locus YML032C, strain rad52, stronger effect = lower value 1.02 | S. cerevisiae deletion strains, locus YML124C, strain tub3, stronger effect = lower value 0.992 | S. cerevisiae deletion strains, locus YMR078C, strain ctf18, stronger effect = lower value 1 | S. cerevisiae deletion strains, locus YMR223W, strain ubp8, stronger effect = lower value 0.983 | S. cerevisiae deletion strains, locus YMR263W, strain SAP30, stronger effect = lower value 1.01 | [1] 0.987 | S. cerevisiae deletion strains, locus YNL067W, strain RPL9B, stronger effect = lower value 1.02 | S. cerevisiae deletion strains, locus YNL128W, strain TEP1, stronger effect = lower value 0.976 | S. cerevisiae deletion strains, locus YNL153C, strain GIM3, stronger effect = lower value 0.998 | S. cerevisiae deletion strains, locus YNL183C, strain NPR1, stronger effect = lower value 0.954 | S. cerevisiae deletion strains, locus YNL233W, strain BNI4, stronger effect = lower value 1 | S. cerevisiae deletion strains, locus YNL250W, strain rad50, stronger effect = lower value 0.975 | S. cerevisiae deletion strains, locus YNL271C, strain bni1, stronger effect = lower value 1.01 | S. cerevisiae deletion strains, locus YNL298W, strain CLA4, stronger effect = lower value 0.999 | S. cerevisiae deletion strains, locus YNL307C, strain MCK1, stronger effect = lower value 0.987 | S. cerevisiae deletion strains, locus YNL322C, strain KRE1, stronger effect = lower value 0.994 | S. cerevisiae deletion strains, locus YNR052C, strain pop2, stronger effect = lower value 1 | S. cerevisiae deletion strains, locus YOL006C, strain TOP1, stronger effect = lower value 1.03 | S. cerevisiae deletion strains, locus YOL012C, strain htz1 0.801 | S. cerevisiae deletion strains, locus YOL147C, strain pex11, stronger effect = lower value 0.991 | S. cerevisiae deletion strains, locus YOR061W, strain CKA2, stronger effect = lower value 0.976 | S. cerevisiae deletion strains, locus YOR069W, strain VPS5, stronger effect = lower value 0.98 | S. cerevisiae deletion strains, locus YOR136W, strain idh2, stronger effect = lower value 0.986 | S. cerevisiae deletion strains, locus YOR144C, strain elg1, stronger effect = lower value 0.997 | S. cerevisiae deletion strains, locus YOR184W, strain ser1, stronger effect = lower value 0.985 | S. cerevisiae deletion strains, locus YOR231W, strain MKK1, stronger effect = lower value 1.02 | S. cerevisiae deletion strains, locus YOR316C, strain cot1, stronger effect = lower value 0.995 | S. cerevisiae deletion strains, locus YPL055C, strain LGE1, stronger effect = lower value 0.978 | S. cerevisiae deletion strains, locus YPL241C, strain CIN2, stronger effect = lower value 0.994 | S. cerevisiae deletion strains, locus YPL256C, strain CLN2, stronger effect = lower value 1.05 | S. cerevisiae deletion strains, locus YPR119W, strain clb2, stronger effect = lower value 0.991 | S. cerevisiae deletion strains, locus YPR141C, strain kar3, stronger effect = lower value 0.981 | S. cerevisiae deletion strains, locus YPR163C, strain tif3, stronger effect = lower value 1 | S. cerevisiae deletion strains, locus YPR167C, strain met16, stronger effect = lower value 1 | S. cerevisiae deletion strains, strain wtn01, stronger effect = lower value 1.02 | S. cerevisiae strains, strain wild type, stronger effect = lower value 0.981
